# From PubChem
# This is a sample that favours compounds with a hit; in the whole collection about 27% have one here.
# CYP2C19 activ – cytochrome P450 2C19 (human) activation; AID 1025; 96,000 tested, under 10 active; activation factor at 5 µM; recombinant CYP2C19, luciferin-H EGE luminescence; active compounds read high; 0 = fully inhibited enzyme, 1 = untreated enzyme;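 active = activation factor of at least 2 at 5 µM in the primary screen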;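 also: 0 = wells with 2.5 mM tranylcypromine and 1 = vehicle-only wells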
# sEH act – soluble epoxide hydrolase (human) activation. purified human sEH enzymatic activity, activator screen. activation, % at 2 µM. 0.04% of 91,000 active; in the data active = activation above about 37%
# CYP2C9 act – activators of human CYP2C9; P11712; recombinant CYP2C9, luciferin-H conversion, luminescence; active compounds read high; factor 1 = untreated enzyme, 0 = blocked; activation factor at 5 µM; 1.4% of 96,000 active;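 active = activation factor of 2 or more for CYP2C9 at a 5 µM dose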;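 also: 0 = sulfaphenazole-blocked wells and 1 = vehicle-only wells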
# CYP2C9 inh – blocks human cytochrome P450 2C9. P11712. CYP2C9 Supersomes, luciferin-H conversion, luminescence. inhibition, % at 5 µM. 20% of 96,000 active;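 active = blocking of liver enzyme CYP2C9 beyond about 50% at 5 µM, limit read from the data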
# sEH inh – inhibitors of human soluble epoxide hydrolase | inhibition, % at 2 µM | recombinant human sEH enzymatic activity assay | 0.34% of 91,000 active | P34913; in the data active = inhibition above about 80%
# CYP2C19 inh – human CYP2C19 inhibition | P33261 | CYP2C19 Supersomes, luciferin-H EGE luminescence, 30 min | inhibition, % at 5 µM | 21% of 96,000 active | AID 778;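 active = CYP2C19 inhibition above a set limit at 5 µM in the primary screen, cut at about 50% in these data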;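 also: plate controls were negative control wells for no effect and 2.5 mM tranylcypromine positive control for full effect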
# * marks the source's active call; other numbers are inactive results; x = not tested or not shown.
SMILES,CYP2C19 activ,sEH act,CYP2C9 act,CYP2C9 inh,sEH inh,CYP2C19 inh
CCC(C)N1CC23C=CC(O2)C(C(=O)OCc2ccccc2)C3C1=O (stereo unspecified),1.1,-9.9,0.5,46.9,9.0,-5.2
CSc1nc(Oc2ccc(C)cc2)cc(C(F)(F)F)n1,1.1,-2.0,1,0.1,3.9,-6.2
Cc1cccc(OCC(=O)Nc2ccccc2N2CCN(C(=O)C(C)C)CC2)c1C,0.7,-3.0,0.4,55.7*,-1.3,30.0
Cc1ccc(NC(=O)NNC(=O)C2CC(c3cccnc3)=NO2)cc1 (stereo unspecified),0.9,5.4,0.8,21.8,-4.6,9.3
O=C(O)c1cc(N2C(=O)C3CC=CCC3C2=O)ccc1NCc1cccnc1 (stereo unspecified),0.8,4.8,0.8,18.7,-6.9,15.1
NC(=O)C1(N2CCCCC2)CCN(Cc2ccccc2Cl)CC1,0.2,8.9,0.8,21.5,-3.6,79.9*
O=C1CCC(=O)N1CN(Cc1ccco1)CN1C(=O)CCC1=O,1.1,-4.5,1.1,-8.2,7.6,-11.9
Cc1ccc(-c2nnc3sc(-c4ccncc4)nn23)cc1,0.7,7.9,1,4.0,-5.2,33.2
CC(CC(=O)Nc1nncs1)c1ccccc1 (stereo unspecified),x,-10.5,x,x,14.9,x
CCCOC(=O)CCn1c(=S)oc2ccccc21,0.1,x,0.6,43.4,x,89.7*
Cc1ccc(C)c(S(=O)(=O)NCc2ccc(C(=O)NCc3ccco3)cc2)c1,x,-3.9,x,x,6.3,x
O=C(O)C1C2C=CC(C2)C1C(=O)NCCc1cccc(Cl)c1 (stereo unspecified),x,-6.2,x,x,4.5,x
CCN(CC)S(=O)(=O)c1ccc(O)c(C(=O)OCC(=O)N(C)Cc2ccccc2)c1,0.7,11.7,0.2,75.1*,-9.4,30.7
CCOC(=O)C1CCN(S(=O)(=O)Cc2ccc(Cl)cc2)CC1,0.1,0.6,0.1,93.2*,-0.3,87.2*
CC1CCCC(NC(=O)C2CCCN2S(=O)(=O)c2cccc3nsnc23)C1C (stereo unspecified),0.1,7.3,0.4,56.7*,-10.1,86.9*
CCOC(=O)c1ccc(NCc2nc3ccccc3n2C)cc1,0.8,6.3,0.7,26.9,-2.5,17.2
COc1ccc(OC)c(C(O)c2coc3ccc(O)c(CN4CCOCC4)c23)c1 (stereo unspecified),0.4,x,0.5,53.5*,x,58.5*
O=C1CCC/C1=c1\s/c(=C\c2cccnc2)c(=O)n1-c1ccccc1,0.7,x,0.9,11.6,x,28.4
CC(=O)c1ccc(OCCCN2CCCCC2)cc1,0.3,-1.8,0.3,68.7*,-1.1,66.3*
c1ccc(CN2CCN(c3nc(-c4ccccc4)nc(-n4ccnc4)n3)CC2)cc1,0.7,1.3,0.4,57.2*,-0.9,34.3
Cc1cc(N2CCC(C)CC2)nc(SCC(=O)c2ccccc2)n1,x,-3.3,x,x,2.7,x
CC(C)Cc1cc(C(=O)NCc2cccs2)no1,0.2,x,0.6,36.5,x,79.6*
CS(=O)(=O)N1CCC(C(=O)NCc2ccco2)CC1,1.2,2.5,1.2,-20.4,-2.4,-18.6
COc1ccc(NC(=O)c2cc([N+](=O)[O-])nn2Cc2ccccc2)c(C)c1,0.7,-18.2,0.8,21.1,18.8,25.7
Cc1ccc(-c2csc3ncnc(Sc4nnc(CN5CCCCCC5=O)o4)c23)cc1,0.5,x,0.2,83.1*,x,51.8*
SMILES,CYP2C19 activ,sEH act,CYP2C9 act,CYP2C9 inh,sEH inh,CYP2C19 inh
Cc1cccc(CC2CC(=O)N(c3ncccn3)C2=O)c1 (stereo unspecified),0.9,15.7,1,-0.1,-12.4,7.0
CCN1C(=O)C2C(c3ccccc3F)NC(Cc3ccc(O)cc3)(C(=O)OC)C2C1=O (stereo unspecified),0.9,-12.5,1,0.0,13.1,9.7
CCN(CC)S(=O)(=O)c1ccc(C)c(C)c1,0.2,3.8,3.4*,-237.2,-4.8,82.2*
O=C(Nc1cccc(O)c1)c1cc(-c2ccco2)on1,0.8,18.9,2*,-104.0,-22.5,16.0
Nc1nnc(SCCOc2ccccc2)s1,0.1,-0.5,0.4,62.8*,-3.9,87.2*
O=S(=O)(c1ccc(F)cc1)n1ccc(-c2cccc(OCc3ccc(Cl)cc3Cl)c2)n1,0.8,8.9,0.6,44.8,-6.4,18.6
Cc1ccc(S(=O)(=O)N2CCN(C(=O)CSc3nnc(C)s3)C2)cc1,0.7,-5.0,1,-2.2,3.5,27.4
CC(O)CNc1nc2c(c(=O)n(C)c(=O)n2C)n1Cc1cccc(Br)c1 (stereo unspecified),0.6,4.6,0.4,60.5*,-5.9,43.7
